Each structure is given as a SMILES string. Results filed as inconclusive are left out. Where a call stands in place of a potency, no number is given. Calls of active or inactive are those of the source. Calls come from the whole dose curve; as a rule, active = well fitted activation curve with a large enough effect; inconclusive = small, poorly fitted or top-dose-only effect; inactive = flat fitted curve, though single readings scatter.

The assay in a line: qHTS for Inhibitors of Cell Surface uPA Generation: Confirmatory Assay for Cherry-picked Compounds. As to conditions: cell surface uPA activity generation, qHTS confirmation; series mostly up to 115 µM. In a few lines: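 RAW 264.7 cells at 4000/well, incubated overnight, then treated with compounds. After 24 h at 37 C, viability was read by ATPlite luminescence. An increase in signal indicates blocked uPA-dependent LF entry.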
For the compound `CC1(C)CC2(CC(c3ccccc3)Oc3cc(O)ccc32)NC(=S)N1` (centres undefined), the Potency entry was “inactive”.

On to `CCC(C)Nc1cc(C)nc2ncnn12` (centres undefined), for which the Potency result was “inactive”.

Turning to `CCOc1ccc(NS(=O)(=O)c2ccc(C(=O)N3CCC3)cc2)cc1`, the Potency result was “inactive”.

As to `CN1CC[C@]23c4ccccc4N[C@H]1[C@]21CCN(C)[C@H]3Nc2ccccc21`, the Potency entry is “inactive”.

For `CCOc1cc(/C=N/Nc2cc(C)nc3ccc(C)cc23)ccc1O`, the Potency result was “inactive”.

On to `O=C(COc1cc2oc(=O)cc(-c3ccccc3)c2cc1Cl)NC(Cc1c[nH]c2ccc(O)cc12)C(=O)O` (centres undefined), for which the Potency result was “inactive”.

For the compound `COc1ccc([C@H]2[C@H](C(=O)OC(C)(C)C)N3N=Cc4ccccc4C3C23C(=O)c2ccccc2C3=O)cc1OC` (some centres undefined), the Potency entry is “inactive”.

As to `C[C@H](CO)N1C[C@H](C)[C@H](CN(C)S(=O)(=O)c2cn(C)cn2)Oc2ccc(NC(=O)Nc3ccc(C(F)(F)F)cc3)cc2CC1=O`, the Potency result is “inactive”.

For the compound `Cc1nc(SCC(=O)NCCN2C(=O)CSC2=O)nc(C)c1C`, the Potency entry was “inactive”.

For `CCCNC(=O)C1CCC(CNS(=O)(=O)c2ccc3c(c2)CC(C)N3C(C)=O)CC1` (centres undefined), the Potency entry was “inactive”.

As to `CC(=O)c1cnc2nc(SCc3cccc(C)c3)nn2c1C`, the Potency result is “inactive”.

As to `O=C(NNC(=O)c1ncc(Cl)c(Cl)c1Cl)c1ccc(F)cc1`, the Potency result was “inactive”.

`CC(=O)c1ccc(N=C2SCCCN2C(=O)C2CCCCC2)cc1`: the Potency result is “inactive”.

For `Cc1nc2ccc(Br)cn2c1C(=O)N/N=C\c1ccccc1Cl`, the Potency entry was “inactive”.

Turning to `O=C(CSC1=NS(=O)(=O)c2ccccc2N1)Nc1nccs1`, the Potency result is “inactive”.

Take `COc1ccc(C(=O)CC2(C(=O)O)CCCCC2)cc1`: the Potency result is “inactive”.

For `COc1ccccc1C(=O)NCc1ccccc1`, the Potency entry is “inactive”.

Take `COc1cc(NC(=O)CSc2nnc3ccc(-c4ccncc4)nn23)cc(OC)c1`: the Potency entry is “inactive”.

With `Cc1ccc2cc(C=O)c(Cl)nc2c1`, the Potency entry is “inactive”.

Turning to `CCOc1ccc(-c2n[nH]c(=S)n2Cc2ccccc2)cc1`, the Potency result was “inactive”.

As for `CC(C)NC(=O)CN1CCC(c2nc3ccccc3[nH]2)CC1`, the Potency entry is “inactive”.

In the case of `CCOC(=O)C1(CC2CCCCO2)CCN(Cc2nccn2-c2cccc(C)c2)CC1` (centres undefined), the Potency result is “inactive”.

For `Clc1ccccc1N1CCN(c2ncnc3nc[nH]c23)CC1`, the Potency entry is “inactive”.

`COc1cc(/C=N/NC(=O)c2cc(-c3ccco3)nc3ccccc23)cc(OC)c1O`: the Potency result is “inactive”.

As for `CC(=O)Nc1sc(C)c(C)c1C(=O)OCC(=O)NC(C)c1ccccc1` (centres undefined), the Potency entry is “inactive”.

For `CC1(C)CC(=O)C([N+](=O)[O-])=C(NCCCC(=O)O)C1`, the Potency result is “inactive”.

Take `CCc1ccc(NCc2nc(-c3ccccc3)no2)cc1`: the Potency entry is “inactive”.

For `COCc1cc(C)nc2sc(C(=O)Nc3nccs3)c(N)c12`, the Potency result was “inactive”.

Regarding `CCn1c(=O)cc(C(=O)OC)sc1=Nc1ccc(F)c(F)c1`, the Potency entry is “inactive”.

With `CCCCCOC(=O)Nc1nnc(CCCCC)s1`, the Potency entry is “inactive”.

As to `NC(=O)c1ccccc1NC(=O)CC12CC3CC(CC(C3)C1)C2`, the Potency entry is “inactive”.

In the case of `CS(=O)(=O)Nc1cccc(C2=NN(S(=O)(=O)c3ccccc3)C(c3ccco3)C2)c1` (centres undefined), the Potency entry is “inactive”.

For `CCOC(=O)N1CCc2c(sc3nc4n(c(=O)c23)N=C(C)CS4)C1`, the Potency result is “inactive”.

For `CCOC(=O)CC(=O)CSc1nc2c(C)c(C)ccc2cc1C`, the Potency entry is “inactive”.

Regarding `CN(CCO)c1ccc(C(C(=O)c2ccccc2)c2ccc(N(C)CCO)cc2)cc1`, the Potency entry was “inactive”.

Consider `COc1ccc(C2C(C(=O)c3ccc(C)o3)=C(O)C(=O)N2CC2CCCO2)cc1OC` (centres undefined), for which the Potency result is “inactive”.

As for `CC1Cc2nc(SCC(=O)Nc3ccc4c(c3)OCO4)n(-c3ccc(F)cc3)c(=O)c2S1` (centres undefined), the Potency entry is “inactive”.

On to `O=C(C1CCN(c2nnc(N3CCCC3=O)s2)CC1)N1CCN(c2cccc(C(F)(F)F)c2)CC1`, for which the Potency entry was “inactive”.

In the case of `COc1ccc(C2=NOC(CNC(N)=S)C2)cc1` (centres undefined), the Potency result was “inactive”.
